Source: PubChem BioAssay (Broad Institute)
HSF1 inh: HSF1 inhibition. NIH3T3-HGL HSE-luciferase, MG132-induced, luminescence 8 h; stronger effect = lower value. hit rate 0.77% among 300,000. activity change, negative = inhibition, % at 7.5 µM (by protocol);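 active = more than half of replicate wells show activity change below -50%, luminescence cut by over half; inconclusive = some wells, but at most half, below -50%; inactive = no replicate well below -50%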;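 also: luciferase reports HSF-1 transcriptional activity via heat shock element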
esBAF inh: inhibitors of esBAF chromatin remodeling in mouse ES cells; Bmi1-luciferase knock-in reporter, 24 h; 100% = twice the neutral-well signal; reporter increase, % at 12.5 µM; hit rate 2% among 350,000; in the data active = activation above about 40%; inconclusive = no clear call, values can overlap the other calls;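 also: a rise in the Bmi1 reporter signal indicates esBAF inhibition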
HSF1 activator: increases HSF-1 driven luciferase reporter signal | NIH3T3-HGL HSF-1 luciferase reporter, MG132, 8 h; 100% = twice DMSO control signal | activation, % at 9 µM | hit rate 1.7% among 300,000 | AID 504408;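 active = mean replicate activation of at least 50% with a set share of replicates each reaching 50%; inconclusive = only one of those two conditions met; inactive = mean below 50% and too few replicates reaching it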
Wnt act: activators of Wnt/beta-catenin signaling; Wnt/beta-catenin reporter cell assay, activator, plate reader; activation, % at 9.35 µM; AID 743398; hit rate 1.2% among 300,000; in the data active = activation above about 30%, passing the limit was not always enough; inconclusive = no clear call, values can overlap the other calls
MITF TRPM1 HTS: MITF TRPM1 promoter activation in melanoma cells. activation, % at 12.5 µM. SK-MEL-5 TRPM1-promoter luciferase, 24 h; % of positive control, neutral wells = 0. hit rate 0.75% among 300,000. AID 588334;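 active = mean activation of at least 80% with every replicate also reaching 80%; inconclusive = mean reaches 80% but some replicate falls short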
Numbers stand for hits; 0 = inactive; ? = inconclusive; - = not tested or not shown. A selection: hits, their analogues and other compounds. The true share with any hit is near 3.8%.

SMILES	HSF1 inh	esBAF inh	HSF1 activator	Wnt act	MITF TRPM1 HTS
O=C(/C=C/c1ccc(Cl)c([N+](=O)[O-])c1)Nc1cccc(NC(=O)c2ccco2)c1	0	0	0	0	0
C[C@H]1CN([C@@H](C)CO)C(=O)c2cccc(NC(=O)Nc3ccc4c(c3)OCO4)c2O[C@@H]1CN(C)S(=O)(=O)c1cccs1	-	44	-	-	-
O=C(CSc1nc2ccccc2c2nc3ccccc3n12)NCc1ccco1	0	0	103	0	0
COc1ccc(C(=O)COC(=O)c2n[nH]c3ccccc23)c(OC)c1	-	-	-	0	96
Cc1nn(-c2ccccc2)c(C)c1C(=O)OCC(=O)Nc1ccccc1F	-	0	-	44	100
CNC[C@H]1OCCCC[C@@H](C)Oc2ccc(NC(=O)Nc3ccc(OC)cc3)cc2C(=O)N([C@H](C)CO)C[C@H]1C	-	0	-	-	-
O=C(c1ccco1)N1CCN(Cc2ccc(Cl)cc2)CC1	0	0	0	0	0
O=C(c1ccc(-c2cc(Cl)ccc2Cl)o1)N1CCOCC1	0	0	0	0	0
C[C@@H]1CCCCO[C@H](CN(C)C(=O)CCCN(C)C)[C@H](C)CN([C@H](C)CO)C(=O)c2cc(NC(=O)C3CCCCC3)ccc2O1	-	0	-	-	-
COc1ccc(S(=O)(=O)N(C)C[C@@H]2Oc3ccc(NC(=O)C4CCCCC4)cc3C(=O)N([C@H](C)CO)C[C@H]2C)cc1	-	0	-	-	-
Cc1noc(C)c1S(=O)(=O)N(C)C[C@@H]1Oc2c(cccc2N(C)C)C(=O)N([C@H](C)CO)C[C@@H]1C	-	0	-	-	-
Cc1cccc(-n2ncc3c(N4CCC5(CC4)OCCO5)ncnc32)c1	0	54	0	0	0
Cc1cccnc1NC(=O)Nc1ccc(Cl)cc1	0	70.8	0	0	0
C[C@H]1CN([C@@H](C)CO)C(=O)c2ccccc2-c2ccccc2CO[C@H]1CN(C)C(=O)Nc1ccccc1	-	0	-	-	-
CCCCN(CCCNC(=O)C1CCN(S(=O)(=O)CC)CC1)c1ccccc1	0	0	64	0	0
CCOc1cc(/C=N/Nc2nnc(C)n2N)ccc1O	0	0	58	0	-
C[C@H]1CN([C@@H](C)CO)C(=O)c2cccc(NC(=O)c3cnccn3)c2O[C@H]1CN(C)S(=O)(=O)c1cccs1	-	0	-	-	-
COc1cccc(OC)c1C(=O)Nc1cccc(-c2ccc(N3CCOCC3)nn2)c1	0	0	0	0	83
Cc1ccccc1-c1cnc2c(c1)C(=O)N([C@H](C)CO)C[C@H](C)[C@H](CN(C)Cc1ccncc1)O2	-	0	-	-	-
O=C(CNC(=S)N(CCCN1CCOCC1)Cc1cccs1)NCc1ccccc1Cl	-71	0	0	0	0
C[n+]1nc(Nc2ccccc2)sc1-c1ccc(O)cc1	0	0	0	0	0
CCOc1ccc2[nH]c(=O)c(CN(Cc3ccco3)C(CC)c3nnnn3Cc3ccccc3)cc2c1 (stereo not drawn)	0	-	0	-	0
O=C(CSc1nnc2ccccn12)N1CCc2ccccc2C1	0	52.1	0	-	0
COC(=O)c1ccc(Nc2cc(C)nc3ccccc23)cc1	0	-	0	48	-
CN1C(=O)c2cc(NC(=O)C3CCCCC3)ccc2OC[C@H]2O[C@@H](CC(=O)NCc3ccccc3F)CC[C@@H]21	-	0	-	-	-
SMILES	HSF1 inh	esBAF inh	HSF1 activator	Wnt act	MITF TRPM1 HTS
Cc1ccc(CSc2n[nH]c(N)n2)cc1	0	0	0	0	0
CC(C)(C)C(=O)Nc1nc(-c2ccccc2)ns1	0	48.6	0	-	-
COc1cccc(/C=C2\N=C(SC)SC2=O)c1OC	0	0	56	0	-
Cc1ccccc1-c1nc2cc(Cl)ccc2o1	0	-	?	37.9	?
Cc1ccc(C(=O)O/N=C(\N)c2ccccc2)c(Cl)c1	-81.4	-	0	0	-
COc1ccc(NC(=O)c2cccc(OC(F)F)c2)cc1Cl	0	57	0	-	0
O=C(CSc1ccc(F)cc1)Nc1ccc(Br)cc1	0	-	102	0	0
CC(C)[C@H](NC(=O)N1CC(=O)Nc2ccccc21)C(=O)N[C@H](C(=O)O)c1ccccc1	0	0	0	0	0
CC(C)NC(=O)Nc1ccc2c(c1)C(=O)N([C@H](C)CO)C[C@@H](C)[C@@H](CN(C)Cc1ccccc1)OCCCC[C@H](C)O2	-	0	-	-	-
Cc1ccccc1Nc1nc(N)nc(-c2oc3ccccc3c2C)n1	0	-	72	47	-
N/C(CS(=O)(=O)c1ccccn1)=N\OC(=O)c1ccccc1Cl	0	-	0	54.0	-
CCN1[C@@H]2c3ccc(-c4ccc(F)cc4)c(=O)n3C[C@@H]2[C@@H](CO)[C@@H]1C(=O)NCCc1cn(C)cn1	-	0	-	-	-
CC(C)(C)C1C/C(=C/c2ccccn2)C(=O)/C(=C/c2ccccn2)C1 (stereo not drawn)	0	0	0	-	0
Cc1ccccc1NC(=O)Nc1ccc2c(c1)CCC2	0	72	0	0	0
COc1ccc(-c2nc3cc([N+](=O)[O-])ccc3o2)cc1	0	-	59	0	0
COc1ccc(NC(=O)c2cc(-c3ccccc3OC)on2)cc1	0	0	0	-	0
COCC(=O)Nc1ccc2c(c1)[C@@H]1C[C@@H](CC(=O)NCc3ccccn3)O[C@H](CO)[C@@H]1O2	-	0	-	-	-
CCN(CC)c1nc(N)c(C#N)c(CC#N)c1C#N	0	0	0	0	0
COc1cc(OC)cc(C(=O)Nc2cccc(-c3ccc(N4CCOCC4)nn3)c2)c1	0	0	0	0	101
CCC(C)c1ccc(OCC(=O)Nc2ccc3[nH]c(=O)[nH]c3c2)cc1 (stereo not drawn)	0	-	0	0	0
CCOc1cc(/C=N/NC(=O)N/N=C/c2ccc(O)c(OCC)c2)ccc1O	0	-	0	49	-
O=C(O)C(=O)Nc1ccc(NC(=O)C(c2ccccc2)c2ccccc2)cc1	-55	0	0	0	0
O=C(NC1CCCCC1)c1cc(-c2cccs2)on1	0	45	0	37	?
CC(C)(C)c1ccc(C(=O)Nc2cccnc2)cc1	0	0	0	0	-
COc1ccccc1NC(=O)N1C[C@@H](C)[C@H](OC)CN(C)C(=O)c2ccc(NC(=O)c3cnccn3)cc2OC[C@H]1C	-	0	-	-	-
SMILES	HSF1 inh	esBAF inh	HSF1 activator	Wnt act	MITF TRPM1 HTS
CCOc1cccc(C(=O)NC2CCCCC2)c1	0	53	0	0	0
CN1CCN(C(=O)C[C@H]2C[C@H]3c4cc(NC(=O)Nc5ccc(C(F)(F)F)cc5)ccc4O[C@H]3[C@@H](CO)O2)CC1	-	0	-	-	-
C[C@@H]1CN([C@H](C)CO)C(=O)c2cccc(N(C)C)c2O[C@H]1CN(C)Cc1ccc(C(=O)O)cc1	-	0	-	-	-
O=C(C[C@H]1CC[C@@H]2[C@H](COC[C@@H](O)CN2C(=O)Nc2ccc(F)cc2)O1)NCCCN1CCOCC1	-	0	-	-	-
O=C(CCc1ccccc1)Nc1ccccc1F	0	-	0	-	0
C[C@@H]1CN([C@@H](C)CO)C(=O)c2cc(NS(=O)(=O)c3cccs3)ccc2O[C@@H]1CN(C)Cc1ccc(Cl)c(Cl)c1	-	0	-	-	-
COC(=O)c1ccc(N2CCN(CC(=O)c3ccc(-c4ccccc4)cc3)CC2)c([N+](=O)[O-])c1	0	48.5	0	-	0
O=C(NC(=S)Nc1cccc2[nH]ncc12)c1ccccc1	0	0	0	0	0
c1ccc(CSc2nnc(-c3c[nH]c4ccccc34)o2)cc1	0	53	?	0	0
CCOC(=O)C1CCCN(CCC(=O)Nc2cc(OC)ccc2OC)C1 (stereo not drawn)	-51.5	0	0	0	-
COC(=O)CNC(c1ccccc1)c1cc(Br)ccc1NC(=O)CCN1CCOCC1 (stereo not drawn)	0	-	0	-	0
O=c1oc(/C=C/c2ccco2)nc2sc3c(c12)CCC3	0	0	0	0	81.9
N#CCSc1ccc2nc(-c3ccccc3)cn2n1	0	51	0	0	0
CCc1nnc(NC(=O)c2nc(S(=O)(=O)Cc3ccc(C)cc3)ncc2Cl)s1	-60.4	0	0	0	0
Fc1cccc2sc(Nc3nc4cc5c(cc4s3)OCO5)nc12	0	95.6	0	0	0
Cc1ccc(-c2cc(C(=O)NCc3ccco3)no2)cc1	0	0	0	0	98
